High-throughput results as filed in PubChem BioAssay.
Compounds with a hit are over-represented: about 3.6% of the library has one in this group of screens.
mHTT CaM bind: inhibitors of human mutant huntingtin-calmodulin interaction | P42858 | AlphaScreen His-mHTT/GST-CaM binding, luminescence | inhibition, % at 15 µM | 190,000 compounds, 3.6% hits | AID 1671202;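 further: 0% = both proteins with DMSO and 100% = one protein alone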
Target sequence (P42858 whole entry, looked up, stated change not applied): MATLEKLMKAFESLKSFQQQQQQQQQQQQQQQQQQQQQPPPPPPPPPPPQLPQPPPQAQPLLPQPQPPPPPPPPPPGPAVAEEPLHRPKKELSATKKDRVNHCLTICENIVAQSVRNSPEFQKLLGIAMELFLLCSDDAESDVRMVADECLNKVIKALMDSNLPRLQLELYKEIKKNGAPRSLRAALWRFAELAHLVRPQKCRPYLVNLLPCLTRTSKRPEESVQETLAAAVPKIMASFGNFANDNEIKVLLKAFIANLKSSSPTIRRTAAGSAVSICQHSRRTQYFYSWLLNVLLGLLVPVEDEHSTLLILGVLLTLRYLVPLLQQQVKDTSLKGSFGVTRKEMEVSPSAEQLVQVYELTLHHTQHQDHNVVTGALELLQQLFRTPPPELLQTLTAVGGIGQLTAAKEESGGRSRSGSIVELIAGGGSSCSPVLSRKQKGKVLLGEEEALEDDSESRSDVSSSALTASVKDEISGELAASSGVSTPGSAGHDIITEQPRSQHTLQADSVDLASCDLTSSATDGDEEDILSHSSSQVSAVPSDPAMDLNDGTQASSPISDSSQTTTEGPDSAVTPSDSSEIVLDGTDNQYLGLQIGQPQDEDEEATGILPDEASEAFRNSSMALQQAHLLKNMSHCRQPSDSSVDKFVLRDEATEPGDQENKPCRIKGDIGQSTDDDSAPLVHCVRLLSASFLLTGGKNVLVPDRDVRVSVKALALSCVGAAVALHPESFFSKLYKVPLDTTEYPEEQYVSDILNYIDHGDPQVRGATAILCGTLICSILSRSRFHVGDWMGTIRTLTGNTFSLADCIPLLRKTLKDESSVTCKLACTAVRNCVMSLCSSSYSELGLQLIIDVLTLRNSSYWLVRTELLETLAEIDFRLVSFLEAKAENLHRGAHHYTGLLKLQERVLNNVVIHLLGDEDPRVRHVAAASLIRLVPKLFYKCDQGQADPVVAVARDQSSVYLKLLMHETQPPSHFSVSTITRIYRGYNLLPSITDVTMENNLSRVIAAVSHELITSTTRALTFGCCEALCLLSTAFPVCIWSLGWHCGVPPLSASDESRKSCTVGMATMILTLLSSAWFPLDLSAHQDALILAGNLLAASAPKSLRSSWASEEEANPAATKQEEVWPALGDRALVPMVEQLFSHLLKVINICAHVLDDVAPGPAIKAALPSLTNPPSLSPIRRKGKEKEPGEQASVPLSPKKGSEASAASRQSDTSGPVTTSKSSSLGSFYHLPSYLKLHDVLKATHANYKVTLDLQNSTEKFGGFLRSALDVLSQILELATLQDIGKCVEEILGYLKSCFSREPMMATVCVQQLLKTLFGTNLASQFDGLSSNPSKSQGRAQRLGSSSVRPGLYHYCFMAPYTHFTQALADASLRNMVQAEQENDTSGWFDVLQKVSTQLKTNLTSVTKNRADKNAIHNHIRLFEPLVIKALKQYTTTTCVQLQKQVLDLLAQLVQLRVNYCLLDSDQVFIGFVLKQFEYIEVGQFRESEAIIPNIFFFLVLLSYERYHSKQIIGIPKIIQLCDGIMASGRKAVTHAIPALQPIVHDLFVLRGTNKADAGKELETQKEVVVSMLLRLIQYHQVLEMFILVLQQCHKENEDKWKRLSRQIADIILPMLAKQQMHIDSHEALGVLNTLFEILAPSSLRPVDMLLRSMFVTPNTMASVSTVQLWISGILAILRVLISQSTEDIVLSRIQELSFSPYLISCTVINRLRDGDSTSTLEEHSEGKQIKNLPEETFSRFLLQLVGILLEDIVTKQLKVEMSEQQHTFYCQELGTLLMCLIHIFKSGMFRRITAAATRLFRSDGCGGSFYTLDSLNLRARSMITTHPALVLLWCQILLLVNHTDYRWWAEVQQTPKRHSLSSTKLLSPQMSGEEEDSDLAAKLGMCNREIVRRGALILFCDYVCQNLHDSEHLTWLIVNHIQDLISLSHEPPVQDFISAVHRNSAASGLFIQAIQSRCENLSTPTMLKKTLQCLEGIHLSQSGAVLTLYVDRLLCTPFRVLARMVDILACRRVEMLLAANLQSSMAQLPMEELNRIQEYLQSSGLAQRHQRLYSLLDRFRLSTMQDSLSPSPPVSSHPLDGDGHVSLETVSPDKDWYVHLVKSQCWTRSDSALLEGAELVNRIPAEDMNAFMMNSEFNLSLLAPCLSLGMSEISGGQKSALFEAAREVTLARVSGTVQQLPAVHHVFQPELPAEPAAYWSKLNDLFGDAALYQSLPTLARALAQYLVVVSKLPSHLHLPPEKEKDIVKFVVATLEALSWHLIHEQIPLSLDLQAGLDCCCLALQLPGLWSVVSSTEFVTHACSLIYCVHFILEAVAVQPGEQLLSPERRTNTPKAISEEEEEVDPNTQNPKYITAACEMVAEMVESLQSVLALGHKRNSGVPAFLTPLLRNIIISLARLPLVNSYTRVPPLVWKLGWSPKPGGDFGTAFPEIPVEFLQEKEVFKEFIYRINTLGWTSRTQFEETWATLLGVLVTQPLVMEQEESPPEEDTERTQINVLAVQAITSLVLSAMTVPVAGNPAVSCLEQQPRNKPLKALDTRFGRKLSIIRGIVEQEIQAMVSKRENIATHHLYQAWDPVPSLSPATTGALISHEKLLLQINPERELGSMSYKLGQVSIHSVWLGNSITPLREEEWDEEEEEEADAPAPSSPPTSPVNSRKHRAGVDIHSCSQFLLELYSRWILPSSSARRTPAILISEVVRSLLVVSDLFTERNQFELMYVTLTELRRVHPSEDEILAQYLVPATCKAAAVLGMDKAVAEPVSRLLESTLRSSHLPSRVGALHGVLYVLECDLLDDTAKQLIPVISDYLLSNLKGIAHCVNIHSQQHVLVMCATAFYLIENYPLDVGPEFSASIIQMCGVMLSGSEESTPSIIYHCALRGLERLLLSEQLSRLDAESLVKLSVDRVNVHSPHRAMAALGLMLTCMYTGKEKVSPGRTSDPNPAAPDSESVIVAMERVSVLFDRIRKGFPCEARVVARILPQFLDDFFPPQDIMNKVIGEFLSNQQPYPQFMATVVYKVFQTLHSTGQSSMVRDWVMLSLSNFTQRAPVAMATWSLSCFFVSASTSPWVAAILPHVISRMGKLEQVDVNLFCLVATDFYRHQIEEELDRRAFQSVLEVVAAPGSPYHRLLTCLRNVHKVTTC
Pf apPOL inh: Pf-apPOL DNA polymerase inhibition; Recombinant Pf-apPOL, molecular beacon fluorescence, 1.5 h; inhibition, % at 10 µM; 210,000 compounds, 0.25% hits; AID 1794808
The depositor's hits bear a star; i = inactive; nt = no result shown; + = active, no number. No stated cut-off is given here; in the data, active means inhibition above about 50%; inactive means the rest.

SMILES | mHTT CaM bind | Pf apPOL inh
Cc1c(Sc2ccc(Cl)cc2)c(=O)[nH]c2cc3c(cc12)OCO3 | -3.0 | 4.9
CCCn1ncc(N2CCC(C(=O)NCC(C)C)CC2)cc1=O | -0.5 | 3.2
CCOC(=O)c1ccc(-n2sccc2=O)cc1 | nt | 95.6*
O=C(Nc1nc(-c2cccs2)cs1)c1cccc([N+](=O)[O-])c1 | -6.1 | -0.9
COc1ccc(C2Oc3c(OC)cccc3C3CC(c4ccc(C)o4)=NN32)cc1 (centres undefined) | 83.0* | -11.3
CC1CCCCN1CC(O)COCC12CC3CC(CC(C3)C1)C2 (centres undefined) | 0.1 | -4.7
CN1C(=O)c2cccnc2Sc2cc(NC(=O)CCc3ccccc3)ccc21 | 20.6 | -2.8
O=C1CC(c2c[nH]c3ccccc23)C(=O)N1c1ccc(O)cc1 (centres undefined) | 76.6* | -4.2
O=C(c1cccs1)N1CCCC(c2ccnc(Nc3ccc(F)cc3)n2)C1 (centres undefined) | 20.6 | -3.2
Clc1cc(Br)ccc1OCc1nc(-c2cccnc2)no1 | 0.0 | -8.3
CCC(=O)NC(c1ccccc1)c1ccc2cccnc2c1O (centres undefined) | 100.0* | -0.1
COc1ccc(C2CC(c3ccc(C)cc3C)=NN2C(=O)CN2CCOCC2)cc1 (centres undefined) | 62.6* | -5.5
CCc1ccc(S(=O)(=O)N=C2C=CC(=O)C=C2)cc1 | 48.0 | -2.3
COc1cc([N+](=O)[O-])ccc1NC(=O)c1cc2ccccc2o1 | 1.2 | -1.1
O=C(Nc1cccc(NC(=O)c2cc3ccccc3o2)c1)c1ccccc1 | 13.9 | 69.6*
CC(C)(C)N=C1Nc2ccccc2CNC12CCN(C(=O)Cc1ccccc1)C2 (centres undefined) | 24.7 | -3.5
COc1ccc(C2CC(=O)Nc3n[nH]c(-c4ccc(Cl)cc4)c32)cc1OC (centres undefined) | 4.8 | -1.3
COc1ccc2sc(NC(=O)CSc3nnnn3-c3ccccc3)nc2c1 | 4.3 | -3.7
Clc1ccc2c(c1)C1CC(c3cccs3)=NN1C1(CCCC1)O2 (centres undefined) | 78.0* | -5.9
CCCc1c(C)nc2c(C(=O)NCc3ccccc3)c[nH]n2c1=O | 21.0 | -8.8
O=C(Nc1ccccc1)c1cccc(C(=O)Nc2ccccc2)c1 | -5.9 | -9.7
Cc1ccc(C2CC(c3ccc(F)cc3)=NN2c2ccccc2)o1 (centres undefined) | -53.0 | -0.8
Fc1ccc(Oc2ccc(-c3noc(-c4cnccn4)n3)cc2)cc1 | -11.7 | -4.1
CCCC(=O)NC(c1ccc(Cl)cc1Cl)c1ccc2cccnc2c1O (centres undefined) | 100.0* | -4.2
Cn1nc(-c2nnc(-c3ccccc3F)o2)c2c1CCN(C(=O)c1cccc(F)c1)C2 | 10.6 | -3.0
SMILES | mHTT CaM bind | Pf apPOL inh
COc1cc(C(=O)Nc2c3c(nn2-c2cccc(C)c2C)CS(=O)C3)cc(OC)c1OC (centres undefined) | 10.0 | -18.4
O=C(c1cccs1)N1CCCC1c1ccc(Cl)cc1 (centres undefined) | -10.2 | -4.1
O=c1ccc2c(Cl)cc(Cl)c(O)c2[nH]1 | 11.9 | -3.4
Cc1ccc(NC(=O)CN(C)S(=O)(=O)c2ccc3[nH]c4c(c3c2)CCCC4)cc1 | 47.8 | 0.0
CCn1c(SC)nnc1-c1nn(C)c2c1CN(C(=O)CC1CCCC1)CC2 | -1.9 | -1.3
Cc1cc(-c2[nH]nc3c2C2(C(=O)Nc4ccccc42)C(C#N)=C(N)O3)c(C)s1 (centres undefined) | 8.0 | 0.7
CC(=O)NCc1csc(C2CCCN(S(=O)(=O)c3cn(C)c(C)n3)C2)n1 (centres undefined) | -5.1 | -1.2
C=CCNC(=O)c1oc2ccc(S(=O)(=O)N3CC(C)CC(C)C3)cc2c1C (centres undefined) | 77.0* | -14.5
N#CSC(CS(=O)(=O)c1ccc([N+](=O)[O-])cc1)c1ccccc1 (centres undefined) | 62.3* | -10.2
Fc1ccc(-c2csc(Nc3ccc(Br)cc3)n2)cc1 | 98.0* | 1.4
Cc1ccc(C(=O)N2CCC(n3c(-c4ccco4)nc4cccnc43)C2)cc1F (centres undefined) | 72.0* | -1.0
CN(CCC#N)c1ccc(C=NCCCN=Cc2ccc(N(C)CCC#N)cc2)cc1 | nt | -3.5
CCOc1ccc(CN2CCN(C(=O)c3cccs3)CC2)cc1 | 3.7 | -0.8
Cc1ccc2c(c1)-c1c(ssc1=S)C(C)(C)N2 | 52.5* | nt
OC1(C#CC#CC2(O)CCCCC2)CCCCC1 | 82.3* | -0.3
Cc1ccc(S(=O)(=O)Nc2ccccn2)cc1 | -8.5 | -7.9
C=CCc1ccccc1OCC(O)CN1CCN(c2ccc(F)cc2)CC1 (centres undefined) | 75.5* | -12.9
COc1cccc(C(=O)N2CCc3c(c(C(=O)NCc4ccccc4)nn3C)C2)c1 | 69.0* | -4.9
O=C(NCc1[nH]nc2ccccc12)c1cccc(Cl)c1 | 1.4 | -3.4
O=[N+]([O-])c1ccc(-c2cc(-c3ccccc3OCc3ccccc3)on2)cc1 | nt | -10.3
Cc1scc2nc(C(=O)Nc3ccccc3)nc(N3CCCC3)c12 | 11.7 | -3.0
CC(C)=C1SC(=O)N(CC(=O)Nc2ccc(S(N)(=O)=O)cc2)C1=O | -7.9 | -2.0
CCC(=O)Nc1c2c(nn1-c1ccccc1C)CSC2 | 2.0 | 4.1
Cc1ccc(C2=C/C(=C\c3ccccn3)C(=O)O2)cc1 | 5.0 | -4.8
Cc1ccc(N=Cc2cc3c(cc2[N+](=O)[O-])OCO3)cc1Br | 69.0* | -9.4
SMILES | mHTT CaM bind | Pf apPOL inh
COc1cc(-c2noc(C)c2/C=C/c2ccc(N)cc2)cc(OC)c1OC | 52.7* | -4.6
CS(=O)(=O)N1CCN(Cc2nnnn2-c2ccc(Cl)cc2)CC1 | -6.6 | -3.3
CC=CC(=O)N1CCC(CSC2=NCCS2)CC1 | 3.3 | -5.5
COc1cc(/C=C2\C(=O)Nc3ccc(Br)cc32)cc(Cl)c1O | 100.0* | -38.1
COc1ccc(OCc2nnc(NC(=O)Nc3ccccc3OC)s2)cc1 | 20.9 | -6.8
COc1ccc(-c2nc(-c3nnn(-c4ccc(F)cc4)c3C)no2)cc1OC | -6.1 | -4.9
COc1ccc(S(=O)(=O)N=C2C=C(Nc3ccc(C)cc3)C(=O)c3ccccc32)cc1 | 75.0* | -3.0
COc1ccc(C(CCN2CCCC2)c2c(OC)cc(OC)c3c(-c4ccccc4)cc(=O)oc23)cc1 (centres undefined) | 98.3* | -11.5
Brc1ccc(-c2ccc(CNCc3ccco3)o2)cc1 | 91.8* | -8.6
Cc1ccc(N=Cc2c(C)[nH]n(-c3cccc(Cl)c3)c2=O)cc1 | 9.0 | -1.7
O=C(Nc1ccc(NC(=O)c2ccc(Br)o2)cc1)c1ccccc1 | 3.5 | -3.0
CCCCCCNC(=O)N1C/C=C\C(c2ccc(OC)cc2)N(Cc2ccc(F)cc2)C(=O)C1 (centres undefined) | 48.2 | -3.8
CC1CCN(C(=O)CSc2cn(Cc3ccc(F)cc3)c3ccccc23)CC1 | 83.0* | -1.7
CCOCC(=O)N1CCCC(COc2cccc(C(=O)N3CCCC3)c2)C1 (centres undefined) | -2.7 | -4.2
Cc1nc2c(C(=O)NCc3ccccc3)cnn2c(C)c1Cc1cccc(Cl)c1 | 38.0 | -1.0
CC(C)c1ccc(CN2CCCN(C)CC2)cc1 | -2.7 | -11.0
N#C/C(=C\c1ccc(Br)cc1)c1nc(C2CC2)cs1 | -41.3 | -2.6
CCCNc1cc(N2CCCC(CCC(=O)N(C)Cc3cn(C)nc3C)C2)ncn1 (centres undefined) | 4.7 | -2.8
